Experimental data as given in publication PMC4336329 (PLoS ONE, 2015).
Out of some 310,000 compounds screened, about 14,000 (4.5%) showed an effect of 50% or more. The effect is printed as a negative number. This is one part of a sample in which strong results are shown more often than they occur.

The compounds below were run against human ether-à-go-go-related gene (hERG) potassium channel (human, UniProt Q12809) (assay: primary screen, population patch clamp on CHO cells stably expressing hERG; higher = less effect of the substance).
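Also: peak tail current of the secondary pulse compared with the same well before compound.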

Chain of human ether-à-go-go-related gene (hERG) potassium channel (Q12809 whole entry, looked up): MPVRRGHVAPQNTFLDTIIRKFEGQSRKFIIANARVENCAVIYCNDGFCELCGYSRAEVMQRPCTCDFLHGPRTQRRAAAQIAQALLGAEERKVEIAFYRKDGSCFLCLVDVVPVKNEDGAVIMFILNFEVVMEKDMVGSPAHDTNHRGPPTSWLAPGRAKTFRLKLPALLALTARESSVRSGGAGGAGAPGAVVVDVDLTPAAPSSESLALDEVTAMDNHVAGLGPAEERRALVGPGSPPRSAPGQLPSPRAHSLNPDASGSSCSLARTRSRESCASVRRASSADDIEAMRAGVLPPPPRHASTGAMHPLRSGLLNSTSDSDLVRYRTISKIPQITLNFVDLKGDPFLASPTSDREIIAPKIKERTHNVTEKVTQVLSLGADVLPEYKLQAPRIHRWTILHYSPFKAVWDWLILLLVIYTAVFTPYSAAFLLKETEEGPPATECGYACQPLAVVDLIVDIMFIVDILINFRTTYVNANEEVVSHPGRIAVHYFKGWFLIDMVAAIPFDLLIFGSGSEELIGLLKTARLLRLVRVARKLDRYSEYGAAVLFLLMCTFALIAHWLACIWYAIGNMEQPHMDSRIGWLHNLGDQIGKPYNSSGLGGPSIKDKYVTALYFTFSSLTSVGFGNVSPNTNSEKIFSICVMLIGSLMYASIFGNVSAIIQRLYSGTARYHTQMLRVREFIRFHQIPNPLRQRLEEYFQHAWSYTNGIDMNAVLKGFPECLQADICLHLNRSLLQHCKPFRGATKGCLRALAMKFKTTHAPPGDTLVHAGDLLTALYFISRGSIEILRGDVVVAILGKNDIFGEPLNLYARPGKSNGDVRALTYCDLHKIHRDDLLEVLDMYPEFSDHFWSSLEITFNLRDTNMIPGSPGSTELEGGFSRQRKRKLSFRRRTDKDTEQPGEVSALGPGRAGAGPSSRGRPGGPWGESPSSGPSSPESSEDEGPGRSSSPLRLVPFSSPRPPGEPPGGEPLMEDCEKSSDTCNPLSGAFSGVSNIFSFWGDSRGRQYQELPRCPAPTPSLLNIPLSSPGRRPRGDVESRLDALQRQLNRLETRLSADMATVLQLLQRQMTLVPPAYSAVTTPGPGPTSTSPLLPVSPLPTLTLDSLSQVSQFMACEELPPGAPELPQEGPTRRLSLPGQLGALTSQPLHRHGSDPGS

| Structure (SMILES) | hERG current change (%, negative = inhibition) at 10uM [%] |
| --- | --- |
| COc1ccc(NC(=O)C2CCCN2S(=O)(=O)c2ccc3c(c2)CCC(=O)N3)c(OC)c1 (stereo not shown) | -16.8 |
| COCCNC(=O)c1cc(-c2ccccn2)nc2ccc(S(=O)(=O)N3CCC(C)CC3)cc12 | -61.8 |
| Nc1cc(=O)[nH]c(=O)n1-c1ccc(Cl)cc1 | 15.2 |
| O=C(CSc1nnc(-c2ccncc2)n1Cc1ccco1)N1c2ccccc2Sc2ccc(Cl)cc21 | -2.92 |
| COC(=O)c1[nH]c(C)c(/C(O)=C2\C(=O)C(=O)N(CCN3CCOCC3)C2c2ccc(C)o2)c1C (stereo not shown) | -6.49 |
| COc1ccccc1C(=O)NC(CCSC)C(=O)N1CCN(C(C)=O)CC1 (stereo not shown) | -0.345 |
| COc1ccc(CNC(=O)CN(Cc2ccc(F)cc2)C(=O)c2csnn2)cc1 | -70.4 |
| CCC(=O)N1CCN(c2ccc(OC)cc2[N+](=O)[O-])CC1 | -19.5 |
| CC(=O)c1ccc(N(C(=O)Cc2c[nH]c3ccccc23)C(C(=O)NC2CCCCC2)c2cccs2)cc1 (stereo not shown) | 7.81 |
| Cn1c(CCNC(=O)c2ccco2)nc2cc(NC(=O)c3ccco3)ccc21 | -14.4 |
| CCOc1nc(NCCN2CCOCC2)nc(NC(C)C)n1 | -9.84 |
| CCc1ccc(-c2cc3c(=O)n(CC(=O)NCCCN4CCN(Cc5ccccc5)CC4)nc(C)n3n2)cc1 | -22.7 |
| COCCn1c(-c2ccc(Cl)cc2Cl)nc2c(c(=O)c3ccccc3n2C)c1=O | -8.66 |
| CCCCCn1c(SCC2CCCO2)nc2cc(C(=O)N3CCC(C(N)=O)CC3)ccc2c1=O (stereo not shown) | -64.7 |
| CNC(=O)COC(=O)c1cccnc1SC | 3.53 |
| Cc1cc(C)n2nc(C(=O)N3CCN(c4ccc([N+](=O)[O-])cc4)CC3)nc2n1 | -71.4 |
| CC(c1nc2ccccc2c(=O)[nH]1)N1CCN(C)CC1 (stereo not shown) | -5.2 |
| COc1ccccc1N1CCN(C(=O)c2cn(-c3ccccc3)nc2-c2cccnc2)CC1 | -50.2 |
| Cc1cc(C)cc(OCC(=O)OCC(=O)c2c(N)n(C)c(=O)n(C)c2=O)c1 | -5.06 |
| Cc1ccc(-n2c3c(cc(C(=O)O)c2=O)C(=O)CC(C)(C)C3)cc1 | 19.2 |
| O=C(NCCc1nc2ccccc2[nH]1)c1ccc(Br)o1 | 3.87 |
| CCOC(=O)CCNC(=O)N1CCCC(N(C)CCc2ccccc2)C1 (stereo not shown) | -49.4 |

| Structure (SMILES) | hERG current change (%, negative = inhibition) at 10uM [%] |
| --- | --- |
| Cc1cccc(NC(=O)N2CCC(n3nnc4cc(C)ccc43)CC2)c1 | -62.9 |
| Cc1cccc(OCCCN2CCCCCC2)c1 | -28.2 |
| CCOC(=O)C1(CCc2ccccc2)CCN(CC(O)CO)CC1 (stereo not shown) | -40.3 |
| O=C1CCc2ccccc2N1 | 16.5 |
| Nc1cc(=O)[nH]c(SCc2ccccc2Cl)n1 | 3.76 |
| Cc1ccc(S(=O)(=O)/C(C#N)=C/c2c(Oc3ccc(Cl)cc3)nc3c(C)cccn3c2=O)cc1 | 19.3 |
| CCC(=O)N1CCN(c2ccc(NC(=O)c3ccc(C#N)cc3F)cc2Cl)CC1 | -7.73 |
| CC(=O)c1c(COC(=O)c2cccc(C)c2)nc2ccccc2[n+]1[O-] | -1.95 |
| COCC1CCN(Cc2cn[nH]c2-c2cc3ccccc3o2)C1 (stereo not shown) | -33.7 |
| C=CCn1c(SCc2ccc(C#N)cc2)nnc1-c1ccccc1 | -57.8 |
| CCOc1cc(N2CCOCC2)c(OCC)cc1NC(=O)CN1CCC(Cc2ccccc2)CC1 | -3.67 |
| CC(C)(C)C(=O)Oc1cccc(Nc2ncnc3ccccc23)c1 | 9.76 |
| C/C=C/c1ccc(OCCCNC(C)CC)c(OC)c1.O=C(O)C(=O)O (stereo not shown) | -14 |
| O=c1[nH]c(=O)n(-c2ccccc2Cl)c(O)c1C=NCCN1CCCCC1 | 6.09 |
| CCOc1cc(/C=C2\COc3ccccc3C2=O)ccc1OCC(=O)N(C)C | -10.3 |
| Cc1ccc(C(=O)NC(=S)Nc2cc(C(F)(F)F)ccc2Cl)cc1 | 20.3 |
| COCCNS(=O)(=O)c1cccc2cccnc12 | 11.6 |
| CNc1ccc(Br)cc1C(O)c1ccccc1 (stereo not shown) | -3.18 |
| Cc1ccc(C)c(N2CCN(C(=O)Nc3ccc4c(c3)N(C)C(=O)CS4)CC2)c1 | -21.8 |
| Cc1ccc(N/C=C(\C#N)S(=O)(=O)c2ccccc2)cc1 | 14.3 |
| Cc1cccc(-c2ncc(CN3CCCC(CO)(Cc4cccc(Cl)c4)C3)cn2)c1 (stereo not shown) | -20.6 |
| N/C(Cc1ccc([N+](=O)[O-])cc1)=N\OC(=O)Cc1ccccc1 | -50.7 |

| Structure (SMILES) | hERG current change (%, negative = inhibition) at 10uM [%] |
| --- | --- |
| O=C(CSc1ccc(-c2ccco2)nn1)Nc1ccccc1 | -47.6 |
| CCOc1ccc(C(=O)c2cc([N+](=O)[O-])ccc2N2CCOCC2)cc1 | -20.4 |
| CCOCCCNC(=S)Nc1cc(C)cc(C)c1 | 11 |
| CCOC(=O)c1[nH]nc(-c2c(O)cc(C)cc2O)c1-c1csc(C)n1 | 11.3 |
| CC(C)(C)c1ccc(OCC(=O)Nc2cccc(S(=O)(=O)NC3=NCCCCC3)c2)cc1 | -18.9 |
| Cn1c(-c2ccc(Cl)nc2)nc2cc(Cl)ccc21 | -9.09 |
| CCN1CC(CN(C)Cc2cn(-c3cccc(C)c3)nc2-c2cccc(F)c2)CC1=O (stereo not shown) | -31.7 |
| CCOc1ncccc1C(=O)OCc1ccc(Cl)cc1 | -20 |
| COc1ccc(C(=O)N2CCN(CCc3ccccn3)CC2)cc1.Cl | -77.3 |
| Cc1ccc(-c2noc(CN(C(=O)CCN3C(=O)c4ccccc4C3=O)C(C)C)n2)cc1 | -63.6 |
| CC(C)NC(=O)COC(=O)c1ccc(Cl)c(S(N)(=O)=O)c1 | 18.6 |
| Cc1ccc(Nc2nc(N)nc(CN3CCN(c4ccccc4)CC3)n2)cc1Cl | -66.4 |
| COc1ccc(/C=C/C(=O)NCCOc2ccc(C)cc2)cc1 | 6.3 |
| O=c1sc2ccccc2c(N2CCCC2)c1[N+](=O)[O-] | 6.33 |
| C[C@H](NC(=O)OC(C)(C)C)C(=O)N/N=C/c1ccc2nccnc2c1 | 21.7 |
| Cc1sc2ncn(CC(=O)N3CCN(c4ccc(F)cc4)CC3)c(=O)c2c1S(=O)(=O)N1CCOCC1 | -64.3 |
| CC(C)CN(C(=O)COC(=O)c1c2c(nc3ccccc13)CCC2)c1c(N)n(Cc2ccccc2)c(=O)[nH]c1=O | 4.06 |
| NC(=O)CN(C/C=C/c1ccccc1)C/C=C/c1ccccc1 | 20.6 |
| N#Cc1nc(-c2ccco2)oc1N1CCN(c2ccccc2)CC1 | -62.9 |
| Cc1c(C#N)c2ccccc2n1CC(=O)NCCc1c[nH]c2ccccc12 | -2.5 |
| CC(C)=CCC(C)(C)C1OCCN1C(=O)c1ccccc1 (stereo not shown) | -18.7 |
| Cc1ccc(S(=O)(=O)n2c(CN3CCCC(C)C3)nc3ccccc32)cc1 (stereo not shown) | -14.6 |

| Structure (SMILES) | hERG current change (%, negative = inhibition) at 10uM [%] |
| --- | --- |
| CCOC(=O)c1cc2c(=O)n3cccc(C)c3nc2n(CC(C)C)c1=NC(=O)c1ccco1 | -69.7 |
| Cc1cc(C(=O)OCn2nnc3ccccc3c2=O)c(C)o1 | -6.92 |
| COc1ccc(Cn2nnnc2CN2CCN(c3ccc(OC)cc3)CC2)cc1 | -3.66 |
| CCOC(=O)c1cnc2ccc(OCC)cc2c1N(C)Cc1ccccc1 | -11.9 |
| Cc1ccc(OCC(=O)N2CCN(Cc3ccc4c(c3)OCO4)CC2)cc1C | -24.6 |
| Cc1ccc(NC(=S)NC(=O)/C=C/c2ccco2)c(O)c1 | 2.91 |
| Cc1ccc(C)c(OCCC(=O)OCC(=O)NC(=O)NCc2ccccc2)c1 | 4.16 |
| O=C(O)c1ccc2cc(-c3ccccc3)[nH]c2c1 | -30.8 |
| CN(Cc1nc2ccccc2[nH]1)C(=O)C1CCC(=O)N(CCc2cccc(F)c2)C1 (stereo not shown) | 4.23 |
| O=C(CN1CC=C(c2ccccc2)CC1)Nc1cc(Cl)ccc1Cl | -12.8 |
| CC1=C(C)CC(C(=O)Nc2nccs2)C(C(=O)O)C1 (stereo not shown) | 28.7 |
| COc1ccc(Br)cc1S(=O)(=O)N(CC(=O)N1CCOCC1)c1ccccc1 | -47 |
| CCOc1ccc(C(=O)NCCN2CCCC2)cc1.Cl | -40.6 |
| CCC(=O)Nc1cccc(-c2nnc(-c3cccc(NC(=O)CC)c3)o2)c1 | 7.83 |
| C[N+]1(C)[C@@H]2CC[C@H]1CC(OC(=O)C(c1ccccc1)c1ccccc1)C2.[I-] (stereo partly shown) | 18 |
| CCOC(=O)c1cnc(SCC(=O)Nc2nnc(CC)s2)nc1N | 8.46 |
| Cc1cc(C)c(C)c(S(=O)(=O)Nc2ccccc2C(=O)NCCCN2CCOCC2)c1C | -88.5 |
| CS(=O)(=O)c1ccc(NC(=O)c2cccc(-n3cnnn3)c2)cc1 | 12.1 |
| C/C(=N\NC(=O)CN1CCN(S(=O)(=O)c2ccc(C)cc2)CC1)c1ccncc1 | -77.1 |
